Bioassay records (PubChem BioAssay)
This is a sample that favours compounds with a hit; in the whole collection about 4.5% have one here.
Rpn11 inh: Rpn11 (PSMD14) deubiquitinase inhibitors, primary screen, biochemical, fluorescence polarization, uHTS; human 26S proteasome, Ub4-pepOG fluorescence polarization; 20S core pre-blocked with epoxomicin; inhibition, % at 20 µM; actives 0.59% (n = 360,000); AID 588493, 2011;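 active means inhibition at 20 µM, scaled to each plate's controls, above about 33%, limit read from the data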
Target sequence (O00487 whole entry, looked up): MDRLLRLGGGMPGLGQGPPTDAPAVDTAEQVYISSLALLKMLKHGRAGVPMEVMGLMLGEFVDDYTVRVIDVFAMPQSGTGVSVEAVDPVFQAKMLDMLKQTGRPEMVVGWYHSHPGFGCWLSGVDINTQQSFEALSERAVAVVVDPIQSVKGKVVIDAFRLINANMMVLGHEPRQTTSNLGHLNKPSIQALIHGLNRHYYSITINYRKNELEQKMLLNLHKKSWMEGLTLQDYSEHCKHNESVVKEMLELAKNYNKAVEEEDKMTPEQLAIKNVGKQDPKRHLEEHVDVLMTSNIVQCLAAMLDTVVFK
TPT1 inh: Candida albicans TPT1 enzyme inhibitors, primary screen, biochemical, fluorescence polarization | tRNA 2'-phosphotransferase TPT1 (Candida albicans SC5314) | recombinant caTPT1, FP RNA substrate dephosphorylation | inhibition, % at 5 µM | actives 0.81% (n = 300,000) | AID 1962, 2009;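 active means inhibition above the mean of all tested compounds plus 3 SD, set per screening campaign, cut at about 24% in these data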
EBNA-1 inh: EBNA-1 DNA-binding inhibitors, primary screen, biochemical, fluorescence polarization. inhibition, % at 14.8 µM. actives 0.34% (n = 300,000); in the data active means inhibition above about 28%
ZTA counter: counter-screen for EBNA-1 inhibitors: inhibitors of Epstein-Barr virus ZTA | P03206 | ZTA-DNA binding, fluorescence polarization | inhibition, % at 11 µM | actives 0.15% (n = 320,000) | AID 2234; in the data active means inhibition above about 33%
Target sequence (P03206 whole entry, looked up): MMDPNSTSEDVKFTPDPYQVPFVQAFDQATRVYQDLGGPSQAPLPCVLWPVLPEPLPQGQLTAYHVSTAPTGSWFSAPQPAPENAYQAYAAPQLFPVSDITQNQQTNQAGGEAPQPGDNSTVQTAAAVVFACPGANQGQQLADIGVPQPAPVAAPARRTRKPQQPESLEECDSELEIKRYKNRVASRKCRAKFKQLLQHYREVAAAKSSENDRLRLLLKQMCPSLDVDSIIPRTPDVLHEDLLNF
dFosB activator: activators of delta FosB homodimer, primary screen, biochemical, fluorescence polarization, TAMRA-CDK5 oligo, single point; Protein FosB (Mus musculus), P13346; purified delta FosB; percent of positive-control signal above neutral wells; activation, % at 25 µM; actives 0.99% (n = 340,000);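 active means mean activation above about 17%, with every replicate also reaching it, limit read from the data, passing the limit was not always enough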
GRIN3A LBD mod: binders of NR3A ligand-binding domain, primary screen, biophysical, differential scanning fluorimetry, uHTS. actives 2.5% (n = 340,000). AID 1259313, 2017. NR3A LBD differential scanning fluorimetry, Tm shift; 0% = protein alone, 100% = glycine-bound protein. Tm shift relative to glycine control, % at 25 µM. Glutamate receptor ionotropic, NMDA 3A (GRIN3A) ligand-binding domain;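 active means melting temperature shift of at least 10% of the positive control shift, at one fixed dose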
EBNA-1 confirm: EBNA-1 DNA-binding inhibitors, retest, confirmation, biochemical, fluorescence polarization, triplicate; Recombinant EBNA-1 DBD, Cy5-DNA fluorescence polarization; actives 35% (n = 830); AID 2292, 2010; inhibition, % at 14.8 µM; shares compounds with EBNA-1 inh;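 active means mean inhibition across replicates above a set limit taken from the earlier primary screen, cut at about 28% in these data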
ZTA DNA inh trip: EBV Zta DNA binding inhibitors, counter-screen for EBNA-1 inhibitor project, biochemical, fluorescence polarization, triplicate. shares compounds with EBNA-1 inh. Zta-ZRE DNA binding, Cy5 fluorescence polarization. inhibition, % at 11.1 µM. 830 tested, under 10 active. AID 2328, 2010;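 active means mean inhibition over triplicates above a set limit taken from the primary EBNA-1 screen, cut at about 37% in these data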;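 further: purified full length Zta protein with Cy5 labeled ZRE DNA probe; inhibitors lower polarization by freeing the labeled DNA probe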
TPT1 inh confirm: Candida albicans TPT1 inhibitors, confirmation, biochemical, fluorescence polarization, triplicate. inhibition, % at 5 µM. recombinant caTPT1, RNase T1 coupled. AID 2149, 2009. shares compounds with TPT1 inh. actives 74% (n = 2,400);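 active means inhibition above the primary screen limit, the mean inhibition of all tested compounds plus 3 SD, cut at about 25% in these data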
RNase T1 inh: RNase T1 inhibitors, counter-screen for TPT1 inhibitor project, biochemical, fluorescence polarization | shares compounds with TPT1 inh | RNase T1 cleavage, 1536-well | inhibition, % at 5 µM | actives 83% (n = 2,400);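 active means inhibition above the solvent-only control well mean plus 3 SD, limit set per screening run, cut at about 23% in these data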;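 further: inhibitors block cleavage so intact labeled substrate keeps polarization high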
Target sequence (P00651 whole entry, looked up): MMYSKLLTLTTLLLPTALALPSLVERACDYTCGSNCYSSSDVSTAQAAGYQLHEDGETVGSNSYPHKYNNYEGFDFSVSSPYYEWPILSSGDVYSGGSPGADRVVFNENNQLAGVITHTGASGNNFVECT
Of the large screens only hits and unclear results are named; the others gave an inactive call (follow-up assays come after a bar, where shown).

CCCCn1c(O)c(C(=O)/C=C/c2c[nH]c3ccccc23)c(=O)[nH]c1=O	TPT1 inh 121 (not shown: Rpn11 inh) | TPT1 inh confirm 178 | RNase T1 inh 161
Cc1cccc(-n2c(O)c(/C=C3/C(c4ccccc4)=Nc4ccccc43)c(=O)[nH]c2=O)c1	none
CCCCn1c(O)c(/C=N/NC(=O)c2ccncc2)c(=O)[nH]c1=O	none
CCCCn1c(O)c(C(CC)=Nc2cccc(C(=O)O)c2)c(=O)[nH]c1=O	none
CCCCN1C(=O)/C(=C/c2ccc(N(C)C)cc2)C(=O)N(Cc2ccco2)C1=O	TPT1 inh 150 (not shown: Rpn11 inh) | TPT1 inh confirm 110 | RNase T1 inh 116
COc1ccc(CN2C(=O)NC(=O)/C(=C/c3cc(OC)c(OC)c(OC)c3)C2=O)cc1	none
O=C(c1n[nH]c(=O)c2ccccc12)N1CCC2(CC1)OCCO2	none
Fc1ccc(CNCCc2ccc3c(c2)OCO3)cc1	none
Cn1c(O)c(/C=C2\C=Nc3ccc(Br)cc32)c(=O)n(C)c1=O	TPT1 inh 28 | TPT1 inh confirm inactive | RNase T1 inh inactive
Cc1cccc(C(=O)Nc2ccc3c(c2)CC2(C(=O)N(C)C(=O)N(C)C2=O)C2CCCN32)c1 (stereo unspecified)	TPT1 inh 26 | TPT1 inh confirm 36 | RNase T1 inh 49
COC(=O)C1=Nc2ccccc2/C1=C\c1c(O)n(-c2cc(OC)ccc2OC)c(=O)[nH]c1=O	none
O=C1NC(=O)N(Cc2ccccc2Cl)C(=O)/C1=C/N1CCOCC1	TPT1 inh 40 (not shown: Rpn11 inh) | TPT1 inh confirm 47 | RNase T1 inh 60
O=[N+]([O-])c1cc2c(cc1CNCCc1ccc3c(c1)OCO3)OCO2	TPT1 inh 32 | TPT1 inh confirm inactive | RNase T1 inh inactive
Cn1cccc1/C=C1/C(=O)NC(=S)N(Cc2ccc(F)cc2)C1=O	none
O=c1[nH]c(=S)n(C2CC2)c(O)c1/C=N/Nc1ccccc1	none
O=Cc1c(C(=O)O)n(Cc2ccc(Cl)cc2)c2ccccc12	TPT1 inh 77 (not shown: Rpn11 inh) | TPT1 inh confirm 174 | RNase T1 inh 161
CCOP(=O)(Cc1cc(C(C)=O)c(C)o1)OCC	none
CCN1C(=O)C(=Cc2ccc(C)s2)C(=O)N(CC)C1=S	TPT1 inh 31 (not shown: Rpn11 inh) | TPT1 inh confirm inactive | RNase T1 inh inactive
CC1(C)OC(c2ccccc2)=C/C(=C/C=C2C(=O)NC(=S)NC2=O)O1	TPT1 inh 129 (no result: Rpn11 inh, dFosB activator) | TPT1 inh confirm 77 | RNase T1 inh 76
COc1cc(C[C@@H](C)N)c(OC)cc1I	none
CCN(CC)c1ccc(/C=C2\C(=O)NC(=O)N(Cc3ccco3)C2=O)cc1	TPT1 inh 38, GRIN3A LBD mod 24 | TPT1 inh confirm 93 | RNase T1 inh 112
COc1ccc(C2(C#N)CCN(C)CC2)cc1	none
Cc1nn(Cc2ccccc2)c(Cl)c1C(=O)OC(C)C(=O)Nc1ccc(F)cc1Cl (stereo unspecified)	EBNA-1 inh 122 | EBNA-1 confirm 129 | ZTA DNA inh trip inactive
COC(=O)C1=C(c2ccc(OC)c(OC)c2)C[C@@H]2CC[C@H]1N2C(=O)NCCNC(C)=O	none (no result: TPT1 inh, EBNA-1 inh)
O=C(O)Cn1cc(/C=C2\C(=O)NC(=O)N(c3ccc(Br)cc3)C2=O)c2ccccc21	TPT1 inh 37 (no result: GRIN3A LBD mod) | TPT1 inh confirm 41 | RNase T1 inh 51
COc1ccc(-n2c(O)c(/C=C3\C=Nc4ccc(Br)cc43)c(=O)[nH]c2=O)c(OC)c1	TPT1 inh 39 | TPT1 inh confirm inactive | RNase T1 inh inactive
COc1ccc(N=Cc2c(O)n(CC3CCCO3)c(=O)[nH]c2=O)cc1 (stereo unspecified)	none
Clc1cccc(N2Cc3cc(-c4ccccc4)ccc3-n3nncc3C2)c1	none (no result: TPT1 inh, EBNA-1 inh, ZTA counter, dFosB activator, GRIN3A LBD mod)
O=C1NC(=O)N(c2ccccc2F)C(=O)/C1=C/c1cn(CC(=O)N2CCOCC2)c2ccccc12	TPT1 inh 28 (no result: Rpn11 inh, dFosB activator) | TPT1 inh confirm inactive | RNase T1 inh inactive
O=C(COc1ccc2ccc(=O)oc2c1)N1CCC(C(=O)O)(c2ccccc2)CC1	none
COC(=O)C1=C(c2ccc(C(C)=O)cc2)C[C@@H]2CC[C@H]1N2C(=O)NC(C)C	none (no result: TPT1 inh, EBNA-1 inh)
N#C/C(=C\c1ccc(O)cc1)C(=O)O	none (no result: TPT1 inh, EBNA-1 inh, ZTA counter)
COc1ccccc1C(=O)Nc1ccc2c(c1)CC1(C(=O)N(C)C(=O)N(C)C1=O)C1CCCN21 (stereo unspecified)	none
CCC(C)N1C(=O)/C(=C/c2ccc3c(c2)CCN3CCCCl)C(=O)NC1=S (stereo unspecified)	TPT1 inh 41 (not shown: Rpn11 inh) | TPT1 inh confirm 56 | RNase T1 inh 72
O=c1[nH]c(=O)n(-c2ccccc2F)c(O)c1/C=C1\C=Nc2ccccc21	TPT1 inh 56 | TPT1 inh confirm inactive | RNase T1 inh 29
O=C1N(CN2CCOCC2)c2ccccc2C1(O)c1c[nH]c2ccccc12 (stereo unspecified)	none
CCOc1ccc2[nH]c(=O)c(CN(CCO)C3(c4nnnn4C4CCCCC4)CCCCC3)cc2c1	none
O=c1[nH]c(=O)n(-c2ccc(F)cc2)c(O)c1/C=C1\C=Nc2ccccc21	TPT1 inh 51 | TPT1 inh confirm 70 | RNase T1 inh 77
CO[C@H]1CC=C2CCN3CCC4=C(CC(=O)OC4)[C@]23C1	none
O=c1[nH]c(=O)n(Cc2ccccc2)c(O)c1/C=C1\C=Nc2ccccc21	TPT1 inh 58, GRIN3A LBD mod 10 (not shown: Rpn11 inh) | TPT1 inh confirm inactive | RNase T1 inh 27
CN(C)c1ccc(C=C(C#N)C#N)cc1	TPT1 inh 40 | TPT1 inh confirm 48 | RNase T1 inh 60
